Assay results from PubChem BioAssay AID504333 (National Center for Advancing Translational Sciences (NCATS), 2011).
The whole screen tested about 360,000 compounds, of which about 16,000 (4.4%) were called active. Not shown: some 9% with an inconclusive outcome. What follows is part of a selection rich in actives, with near analogues and random picks from the rest. Unmarked numbers belong to inactive results. Calls come from the whole dose curve; as a rule, active = well fitted inhibition curve with a large enough effect; inconclusive = small, poorly fitted or top-dose-only effect; inactive = no such curve, though single readings can be large or run the other way.

What follows are molecules tested against Bromodomain adjacent to zinc finger domain protein 2B (Homo sapiens) (UniProt Q9UIF8) (assay: qHTS Assay for Inhibitors of BAZ2B). Conditions: AlphaScreen BAZ2B-H3K14Ac peptide displacement; series mostly up to 114 µM; activity change, negative = inhibition: at the top concentration.
How it was run: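 Protein-peptide AlphaScreen: BAZ2B 50 nM, b-H3K14Ac 50 nM, 1x PBS pH 7.4 + 0.01% Tween-20. Preincubation 30 min RT; cpd 30 min RT (top 110 uM); beads 20 min RT, light-protected.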
% is set by controls: 0 for no effect and ±100 for the full control effect; potency is the fitted concentration of half-maximal effect.
Note: nearly all actives have a fitted effect of over 60% in size.

Chain of Bromodomain adjacent to zinc finger domain protein 2B (Homo sapiens) (Q9UIF8 whole entry, looked up, the tested form may be a part): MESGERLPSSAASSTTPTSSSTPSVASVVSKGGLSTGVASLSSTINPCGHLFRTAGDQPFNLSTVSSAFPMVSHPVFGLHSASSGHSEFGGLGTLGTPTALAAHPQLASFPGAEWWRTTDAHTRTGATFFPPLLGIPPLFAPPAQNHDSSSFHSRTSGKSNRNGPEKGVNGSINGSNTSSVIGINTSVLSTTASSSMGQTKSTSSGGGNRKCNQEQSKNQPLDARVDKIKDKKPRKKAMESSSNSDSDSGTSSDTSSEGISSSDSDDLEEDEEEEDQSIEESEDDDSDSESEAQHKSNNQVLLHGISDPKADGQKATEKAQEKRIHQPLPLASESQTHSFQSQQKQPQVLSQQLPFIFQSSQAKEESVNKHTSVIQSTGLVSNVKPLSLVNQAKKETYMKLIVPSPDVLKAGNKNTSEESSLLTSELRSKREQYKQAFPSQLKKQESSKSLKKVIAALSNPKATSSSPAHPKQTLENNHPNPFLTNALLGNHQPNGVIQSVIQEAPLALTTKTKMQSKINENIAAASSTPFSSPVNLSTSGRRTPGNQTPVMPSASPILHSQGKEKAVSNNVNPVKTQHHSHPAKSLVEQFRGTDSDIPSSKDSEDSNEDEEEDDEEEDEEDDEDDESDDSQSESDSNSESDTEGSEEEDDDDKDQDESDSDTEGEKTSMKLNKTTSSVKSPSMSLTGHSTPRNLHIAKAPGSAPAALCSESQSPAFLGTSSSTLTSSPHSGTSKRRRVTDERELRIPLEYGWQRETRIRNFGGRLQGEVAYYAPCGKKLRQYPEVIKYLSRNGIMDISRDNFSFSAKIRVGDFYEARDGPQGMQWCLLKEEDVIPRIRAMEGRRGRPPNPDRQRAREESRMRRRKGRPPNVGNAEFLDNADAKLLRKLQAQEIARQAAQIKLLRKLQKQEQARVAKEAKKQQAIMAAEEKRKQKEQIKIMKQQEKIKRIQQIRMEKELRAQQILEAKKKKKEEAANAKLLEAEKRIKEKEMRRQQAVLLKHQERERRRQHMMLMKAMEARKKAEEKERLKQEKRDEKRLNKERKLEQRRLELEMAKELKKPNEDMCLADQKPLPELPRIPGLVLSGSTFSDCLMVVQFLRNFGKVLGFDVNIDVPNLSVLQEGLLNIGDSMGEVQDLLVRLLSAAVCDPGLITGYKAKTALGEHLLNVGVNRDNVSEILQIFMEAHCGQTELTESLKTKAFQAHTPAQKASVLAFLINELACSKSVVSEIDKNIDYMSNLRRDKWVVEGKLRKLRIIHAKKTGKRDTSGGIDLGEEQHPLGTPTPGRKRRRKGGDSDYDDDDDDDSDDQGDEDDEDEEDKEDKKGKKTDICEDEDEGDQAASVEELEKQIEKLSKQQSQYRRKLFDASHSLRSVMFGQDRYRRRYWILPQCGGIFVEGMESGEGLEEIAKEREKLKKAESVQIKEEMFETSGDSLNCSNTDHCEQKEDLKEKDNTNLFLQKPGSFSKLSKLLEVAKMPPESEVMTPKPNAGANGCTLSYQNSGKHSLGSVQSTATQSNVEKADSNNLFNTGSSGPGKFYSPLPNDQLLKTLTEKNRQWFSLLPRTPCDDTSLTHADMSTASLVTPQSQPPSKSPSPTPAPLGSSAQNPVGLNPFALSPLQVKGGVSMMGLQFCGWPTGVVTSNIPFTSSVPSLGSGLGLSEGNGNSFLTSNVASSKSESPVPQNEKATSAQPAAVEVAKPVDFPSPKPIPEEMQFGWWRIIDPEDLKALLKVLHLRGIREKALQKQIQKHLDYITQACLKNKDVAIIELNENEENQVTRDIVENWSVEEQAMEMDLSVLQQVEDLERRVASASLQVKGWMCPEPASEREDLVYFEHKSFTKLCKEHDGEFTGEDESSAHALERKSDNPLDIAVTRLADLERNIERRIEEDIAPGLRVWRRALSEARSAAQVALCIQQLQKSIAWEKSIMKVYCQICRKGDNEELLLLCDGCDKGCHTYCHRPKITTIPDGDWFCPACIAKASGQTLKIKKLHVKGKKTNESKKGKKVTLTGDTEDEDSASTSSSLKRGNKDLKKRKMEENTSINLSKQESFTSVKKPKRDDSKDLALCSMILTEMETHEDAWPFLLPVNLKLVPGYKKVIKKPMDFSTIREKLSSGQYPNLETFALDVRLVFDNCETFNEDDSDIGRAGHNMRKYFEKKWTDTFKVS

Row | Structure (SMILES) | activity change, negative = inhibition | Potency
1 | O=C(CNC(=O)c1cccnc1)N/N=C/c1cccnc1 | -15.3% | 
2 | OC(CNCc1ccc2c(c1)OCO2)COc1ccccc1 (stereo not drawn) | -13.4% | 
3 | O=C(NNS(=O)(=O)c1ccc(F)cc1)c1cnccn1 |  | 79.4 µM (active)
4 | CCc1nnc(NC(=O)CSc2nnc(Cc3ccccc3)n2-c2ccc(OC)cc2)s1 | 8.5% | 
5 | Cc1cc(C)cc(NC(=O)CSc2oc(-c3ccccc3)nc2S(=O)(=O)c2ccc(Cl)cc2)c1 | -13% | 
6 | CC1=C(C(=O)OCc2ccc(C)cc2)C(c2ccccc2Cl)CC(=O)N1 (stereo not drawn) | -7.46% | 
7 | Cc1cccc2c(=O)cc(CSc3ccccc3NC(=O)C(C)C)[nH]c12 | 4.37% | 
8 | COC(=O)c1cnc(N2CCN(c3ccccc3OC)CC2)c2ccccc12 | 42.6% | 
9 | Cc1cc(/C=N/n2cnnc2)c(C)n1-c1cccc(C(=O)O)c1 |  | 35.5 µM (active)
10 | Cc1cccc(CC(=O)Nc2cccc(-c3cn4cccnc4n3)c2)c1 | 3.65% | 
11 | CCOC(=O)c1ccc2c(c1)N(Cc1cccc(OC)c1)C(=O)c1ccccc1S2(=O)=O | 4.73% | 
12 | CCOc1cc(C(=O)O)ccc1OCCOc1ccccc1 | -16.1% | 
13 | Cc1ccc(OCc2nc(C#N)c(N3CCCC3)o2)cc1 | 7.75% | 
14 | CCOc1ccccc1CNCc1c(C(=O)O)c(C)n(Cc2ccc(C)cc2)c1C | -15.7% | 
15 | COc1ccc(OC)c(NC(=O)CN2CCCN(Cc3cc(C)ccc3C)S2(=O)=O)c1 | -18.8% | 
16 | CN1C(=O)C(CC(N)=O)N(NC(=O)c2ccc(Cl)cc2)C1=S (stereo not drawn) | -6.62% | 
17 | CC1CCN(S(=O)(=O)c2ccc3c(ccn3CCC(=O)NCc3ccc(N(C)C)cc3)c2)CC1 |  | 28.2 µM (active)
18 | COc1ccc(-c2nc3ccc(C(=O)NCc4ccc(C)cc4)cc3nc2-c2ccc(OC)cc2)cc1 | 23.8% | 
19 | CCOC(=O)Nc1ccc2c(c1)N(C(=O)CCCl)c1ccccc1[S@]2=O | -5.38% | 
20 | COc1cccc(N2CCN(S(=O)(=O)c3ccc4c(c3)CCCN4C(C)=O)CC2)c1 | -16.9% | 
21 | CCC(=O)N1CCc2cc(Br)cc(S(=O)(=O)Nc3ccc(C)cc3C)c21 | -0.535% | 
22 | CCn1c(=O)cc(OCC(=O)Nc2cc(Cl)c(OC)cc2OC)c2ccccc21 | -13.1% | 
23 | COc1cccc(Cn2c(SCc3ccc(C(=O)N4CCC(C)CC4)cc3)nc3ccncc32)c1 |  | 22.4 µM (active)
24 | Nc1ccc(C(=O)NCc2ccccc2)cc1 | -7.75% | 
25 | CCC1=C/C(=C\c2ccc3c(c2)OCO3)C(=O)S1 |  | 44.7 µM (active)
26 | S=C(c1ccccc1)N1CCCC1 | 5.22% | 

Row | Structure (SMILES) | activity change, negative = inhibition | Potency
27 | O=C(Nc1ccc(-c2nc3cc(NC(=O)c4ccccc4Cl)ccc3o2)cc1)c1ccccc1Cl | 10.3% | 
28 | COc1ccc(CCNc2ncnc3onc(-c4ccc(Cl)cc4)c23)c(OC)c1 | 12.3% [at 57.1 µM] | 
29 | Cc1oc2ncnc(N3CCCCC3)c2c1C(=O)N1CCN(c2cccc(Cl)c2)CC1 | -16.4% [at 57.1 µM] | 
30 | CCC1=Nc2cc(C(=O)NCC(C)c3ccccc3)ccc2Sc2ccc(C)cc21 (stereo not drawn) | -4.79% | 
31 | Cc1cccc(NC(=O)CSc2nnc(CNC(=O)c3cccc(C)c3)n2-c2ccccc2)c1 | -15.6% | 
32 | COc1ccc(C2C=C(c3ccc(Br)cc3)Nc3nc(NS(C)(=O)=O)nn32)cc1 (stereo not drawn) | 3.31% | 
33 | O=C1c2ccccc2C2=Nc3ccccc3SC(c3ccccc3F)C12 (stereo not drawn) |  | 8.91 µM (active)
34 | CCOC(=O)C1CCN(C(=O)/C=C/c2cc(OC)c(OC)c(OC)c2)CC1 | 6.29% | 
35 | CCN1CCN(CCCNC(=O)c2cnn(-c3ccc(C)cc3C)c2C2CCN(C(=O)OC(C)(C)C)CC2)CC1 | 4.75% [at 57.1 µM] | 
36 | S=C(NCCc1ccccc1)NCC1CCCO1 (stereo not drawn) | 5.46% | 
37 | Cn1c(=O)c2c(SCC(=O)N3CCc4ccccc43)nc(-c3ccc(Cl)cc3)nc2n(C)c1=O | 31.3% | 
38 | COc1cccc(C(=O)Nc2ccc3oc(-c4ccc5ccccc5c4)nc3c2)c1 | -8.57% | 
39 | CCOc1ccc(N(CC)S(=O)(=O)N2CCCC(C(=O)NCc3ccc(Cl)cc3)C2)cc1 (stereo not drawn) | -7.7% | 
40 | CCc1ccc(Sc2cc(C(=O)NCCCOC(C)C)c3ccccc3n2)cc1 | -6.65% | 
41 | COc1ccccc1N1CCN(c2ccc(=O)n(CC(=O)NCc3ccc(OC(C)C)cc3)n2)CC1 | -12.3% | 
42 | CC1=CC(C)(C)N(C(=O)CSc2nnc(-c3ccccc3)o2)c2ccc(C)cc21 | -12.4% | 
43 | CC(C)(C)c1ccc(Oc2ccc(N)cc2)cc1 |  | 39.8 µM (active)
44 | CCc1ccc(N2C(=O)CN(S(=O)(=O)CC)CC2(C)C(=O)NC2CCCCC2)cc1 (stereo not drawn) | 3.92% | 
45 | COc1cc(/C=C2/C(=O)NN(c3cccc(Cl)c3)C2=O)cc(Br)c1O |  | 39.8 µM (active)
46 | CCOC(=O)C1CCN(S(=O)(=O)c2cc(F)ccc2OC)CC1 | -4.46% | 
47 | COc1ccc(/C=C2\SC(=O)N(CCC(=O)NCCCn3ccnc3)C2=O)cc1 | -34.5% | 
48 | CCc1cccc(NC(=O)CSc2nccn2C)c1 | -37.7% | 
49 | CC1CN(C(=O)N2CCC(C(=O)NCc3cccs3)CC2)c2ccccc2O1 (stereo not drawn) | -1.78% | 
50 | CCOc1cccc2c1N[C@@H](c1ccc(C(=O)O)cc1)[C@H]1CC=C[C@@H]21 |  | 15.8 µM (active)
51 | COc1ccc(NC(=S)NCC2CCN(c3ccc(OC)cc3)C2)cc1 (stereo not drawn) |  | 31.6 µM (active)
52 | C/C=C/c1ccc(OCCCCN2CCC(C)CC2)c(OC)c1 |  | 35.5 µM (active)

Row | Structure (SMILES) | activity change, negative = inhibition | Potency
53 | O=C(CN1C(=O)C2C3C=CC(C3)C2C1=O)Nc1nc(-c2ccccn2)cs1 (stereo not drawn) |  | 50.1 µM (active)
54 | COc1ccc(-c2noc(CCC(=O)N(C)c3ccccc3C)n2)cc1 | 6.51% | 
55 | COC(=O)CN1C(=O)CSc2ccc(S(=O)(=O)Nc3cc(C)ccc3C)cc21 | -14.5% | 
56 | CCc1nnc(NC(=O)c2nc3nccc(C)n3n2)s1 |  | 70.8 µM (active)
57 | COc1cc(NS(=O)(=O)c2ccc3c(c2)OCC(C(=O)N2CCCC2)O3)cc(OC)c1 (stereo not drawn) | -12.5% | 
58 | Cc1cccc(N2CCN(C(=O)/C=C/c3ccco3)CC2)c1C |  | 50.1 µM (active)
59 | COc1ccc(CCNC(=O)CCc2ccccc2O)cc1OC | 11.6% | 
60 | CSc1nnc(SCc2nc3sc(C(=O)O)c(C)c3c(=O)[nH]2)s1 |  | 50.1 µM (active)
61 | COc1ccc(N2CCN(C(=O)CSCc3nc(-c4ccccc4Cl)oc3C)CC2)cc1 | 4.75% | 
62 | CCc1ccccc1NC(=O)Cn1c(=O)n(CC2CCC(C(=O)NCCc3ccccc3)CC2)c(=O)c2ccccc21 (stereo not drawn) | -14.6% | 
63 | O=C(OCc1cc(=O)n2nc(C3CC3)sc2n1)c1ccccc1Cl | -7.57% | 
64 | Cc1cc(=O)n(CC(=O)Nc2cccc([N+](=O)[O-])c2)c(-n2nc(C)cc2C)n1 | -21.5% | 
65 | COc1ccc(OCc2ccc(-c3nc4ccccc4c(=O)n3N)o2)cc1 | -21.5% | 
66 | CCc1ccc(OCC(=O)N(Cc2ccccc2)C2CCS(=O)(=O)C2)cc1 (stereo not drawn) | 4.48% | 
67 | COc1ccc(NS(=O)(=O)c2cc(NC(=O)/C=C/c3cc(OC)c(OC)c(OC)c3)ccc2N2CCCCC2)cc1 | -4.66% | 
68 | COc1cccc(OC)c1C(=O)N1CCN(Cc2cccnc2)CC1 |  | 50.1 µM (active)
69 | Cc1cn(C)c(CC(=O)NCc2ccccc2)c1C(=O)O | -14.6% | 
70 | COc1ccc(N2CCN(C(=O)c3c(C)oc4nc(C)nc(N5CCCC5)c34)CC2)cc1 | 4.5% [at 57.1 µM] | 
71 | CCc1cnc2c(c1SCC(=O)N1CCC(C)CC1)c(=O)n(C)c(=O)n2C | -4.76% | 
72 | C/C(=C\C(=O)c1cccnc1)Nc1ccc(C)c(C)c1 |  | 50.1 µM (active)
73 | CCOc1ccc(CNC(=O)c2ccc(CS(=O)c3ccccc3)o2)cc1 (stereo not drawn) | -17.4% | 
74 | COc1ccc(/C=C2\SC(=O)N(CCC(=O)NC3CCS(=O)(=O)C3)C2=O)cc1 (stereo not drawn) | -17.6% | 
75 | CC(=O)N(C1=C(Cl)C(=O)c2ccccc2C1=O)c1ccc(C(=O)O)cc1 |  | 28.2 µM (active)
76 | CC(C)(C)c1ccc(C(=O)NCC(c2ccco2)S(=O)(=O)c2ccc(F)cc2)cc1 (stereo not drawn) | -17.7% | 
77 | COc1ccc(C(=O)NCCCN2CCOCC2)cc1Br | -2.68% | 
78 | O=C(C1CC1)N1CCc2cc(Br)cc(S(=O)(=O)N3CCN(c4ccccc4F)CC3)c21 | -3.75% | 

Row | Structure (SMILES) | activity change, negative = inhibition | Potency
79 | O=C(Nc1ccc(Oc2ccccc2)cc1)C1CCN(S(=O)(=O)c2ccc(Cl)cc2)CC1 | -2.4% | 
80 | CCn1c(SCC(=O)c2ccc3ccccc3c2)nnc1-c1cccs1 | -3.48% | 
81 | Cc1cc(-c2ccc(C)c(S(=O)(=O)Nc3ccc(S(N)(=O)=O)cc3)c2)on1 | -16.6% | 
82 | Cc1ccc2onc(CC(=O)N3CCN(c4ccc(Cl)cc4)CC3)c2c1 | -1.17% | 
83 | O=C(CNS(=O)(=O)c1cccs1)N1CCN(c2ccccc2Cl)CC1 | 0.355% | 
84 | COc1cccc(/C=N/Nc2ccc(Cl)nn2)c1 | -10.6% | 
85 | CCc1cccc(C)c1Nc1c(-c2ccc(N(C)C)cc2)nc2ncccn12 |  | 10 µM (active)
86 | COc1ccc(Cn2c(C(=O)O)c(CNCc3cccc(OC)c3)c3ccc(C)cc32)cc1 | -35.5% | 
87 | Cc1cc(C)c(/C=C/c2onc(C)c2S(=O)(=O)N2CCC(C(=O)Nc3ccc(Cl)cc3C)CC2)c(C)c1 | 1.4% | 
88 | O=C(c1cncc(Br)c1)N1CCN(c2ccc([N+](=O)[O-])cc2)CC1 | 3.58% | 
89 | Cc1cc(NC(=O)CSc2nnc(Nc3ccccc3F)s2)no1 | -5.7% | 
90 | COc1cc(OC)c(C(=O)Nc2ccccc2-c2ccccc2)cc1OC | -25.7% | 
91 | COc1ccc(/C=C2\SC(=S)N(CC(=O)NNC(=O)c3ccncc3)C2=O)cc1 | -3.39% | 
92 | Clc1ccc(Nc2nc(-c3cccs3)cs2)nc1 | -33.2% | 
93 | CCc1nc2nc(C)cc(Nc3ccc(F)c(Cl)c3)n2n1 | 1.95% | 
94 | Cc1ccccc1CSc1nnc(Cn2c(=O)sc3ccccc32)n1C | -2.9% | 
95 | Cc1cc(N2C(=O)C(O)=C(C(=O)c3ccc(C)o3)C2c2ccc(OCc3ccccc3)cc2)no1 (stereo not drawn) | -26.4% | 
96 | O=C(NC1CCCCC1)C1CCCN(S(=O)(=O)c2ccc(Br)s2)C1 (stereo not drawn) | -9.2% | 
97 | O=C(O)c1n[nH]nc1-c1ccccc1 |  | 56.2 µM (active)
98 | COc1cc(Cl)c(C)cc1NC(=O)CCc1nc2cccnc2n1Cc1cccs1 | -18% | 
99 | O=C(CN1CCN(S(=O)(=O)c2cc(Cl)ccc2Cl)CC1)c1ccc(O)c(O)c1 |  | 44.7 µM (active)
100 | CCc1ccccc1NC(=O)CSc1nnc(-c2ccccc2)c(-c2ccccc2)n1 | -21.5% | 
101 | COC(C(=O)Nc1ccc(C(C)=O)cc1)c1ccccc1 (stereo not drawn) | 6.93% | 
102 | COc1ccc(CCNC(=O)Cn2c(=O)cc(C(F)(F)F)c3c(C)nn(C)c32)c(OC)c1 | 2.29% | 
103 | CC(=O)c1sc(N/N=C\c2ccc(C)cc2)nc1C | -3.67% | 
